Holding throughout (test): DAPPL (digital affinity profiling via proximity ligation, sequencing); 10 mM Tris-HCl pH 7.5, 50 mM NaCl, 1 mM DTT, 4% glycerol, room temperature, 30 min; GST-TFs on glutathione beads, 16-mer random dsDNA library, 0.1% formaldehyde crosslink after washing; high values mean tight binding
One assay deals with T1, FEV (Homo sapiens, UniProt Q99581 1-238).
T1 sequence: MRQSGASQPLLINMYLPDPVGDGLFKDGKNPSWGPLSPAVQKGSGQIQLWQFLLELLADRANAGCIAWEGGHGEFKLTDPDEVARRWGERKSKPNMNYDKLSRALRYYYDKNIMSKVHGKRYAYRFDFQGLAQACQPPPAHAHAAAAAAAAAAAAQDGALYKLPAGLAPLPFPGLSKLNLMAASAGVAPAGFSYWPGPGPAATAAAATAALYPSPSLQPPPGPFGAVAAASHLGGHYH
The following applies: protein: recombinant; tags: N-terminal GST; dsDNA, one strand shown. A digest of the protocol:
(§1)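 In yeast, human transcription factors were expressed with a GST fusion, then pulled down on glutathione beads and given DNA barcodes. Pooled with a tag-only sample, they were exposed to 200 nmole of a 16-mer random double-stranded DNA library (Tris/NaCl/DTT/glycerol buffer, room temperature, 30 min), washed, crosslinked with 0.1% formaldehyde, proximity-ligated using BsaI/T4 ligase for 1 h at 37 °C, PCR-amplified and read on an Illumina NextSeq500. Each hexamer's frequency of reads for a factor, divided by the matching frequency for the tag-only sample, gives the binding signal.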

Another assay concerns the target ETV5 (Homo sapiens, UniProt P41161 1-510). The following applies: protein: recombinant; tags: N-terminal GST; dsDNA, one strand shown. A digest of the protocol:
as §1

In another assay the target is HSF1 (Homo sapiens, UniProt Q00613 1-529). The following applies: protein: recombinant; tags: N-terminal GST; chain copies: 3; dsDNA, one strand shown. In a few lines: as §1
Chain of HSF1 (Q00613 whole entry): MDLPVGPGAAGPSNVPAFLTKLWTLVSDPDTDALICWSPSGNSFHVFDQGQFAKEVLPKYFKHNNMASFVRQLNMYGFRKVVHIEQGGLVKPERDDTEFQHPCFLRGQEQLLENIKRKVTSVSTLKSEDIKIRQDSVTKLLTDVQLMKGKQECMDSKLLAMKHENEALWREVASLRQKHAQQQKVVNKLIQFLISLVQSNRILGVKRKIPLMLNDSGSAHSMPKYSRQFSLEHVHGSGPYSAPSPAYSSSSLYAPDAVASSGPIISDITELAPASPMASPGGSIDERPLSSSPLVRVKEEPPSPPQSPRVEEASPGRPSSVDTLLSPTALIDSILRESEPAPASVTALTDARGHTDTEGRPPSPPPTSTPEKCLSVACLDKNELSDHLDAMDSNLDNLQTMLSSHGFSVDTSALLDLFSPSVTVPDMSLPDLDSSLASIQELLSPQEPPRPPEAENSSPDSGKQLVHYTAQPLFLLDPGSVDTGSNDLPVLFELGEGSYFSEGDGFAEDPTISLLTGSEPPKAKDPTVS
For the next assay, the target named is T2, SPIC (Homo sapiens, UniProt Q8N5J4 1-248).
T2 sequence: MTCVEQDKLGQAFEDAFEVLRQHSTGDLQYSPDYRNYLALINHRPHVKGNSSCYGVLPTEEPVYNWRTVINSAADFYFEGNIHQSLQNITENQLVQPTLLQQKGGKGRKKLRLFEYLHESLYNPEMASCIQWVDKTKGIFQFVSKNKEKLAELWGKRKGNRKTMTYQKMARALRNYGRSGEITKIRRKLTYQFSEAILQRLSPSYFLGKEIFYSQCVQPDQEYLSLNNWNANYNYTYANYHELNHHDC
Particulars: protein: recombinant; tags: N-terminal GST; dsDNA, one strand shown. In a few lines:
as §1

The next assay has as its target ELF4 (Homo sapiens, UniProt Q99607 1-663). The following applies: protein: recombinant; tags: N-terminal GST; dsDNA, one strand shown. In a few lines: as §1
The target of the next assay is T3, ELK4 (Homo sapiens, UniProt P28324-2 1-405).
T3 sequence: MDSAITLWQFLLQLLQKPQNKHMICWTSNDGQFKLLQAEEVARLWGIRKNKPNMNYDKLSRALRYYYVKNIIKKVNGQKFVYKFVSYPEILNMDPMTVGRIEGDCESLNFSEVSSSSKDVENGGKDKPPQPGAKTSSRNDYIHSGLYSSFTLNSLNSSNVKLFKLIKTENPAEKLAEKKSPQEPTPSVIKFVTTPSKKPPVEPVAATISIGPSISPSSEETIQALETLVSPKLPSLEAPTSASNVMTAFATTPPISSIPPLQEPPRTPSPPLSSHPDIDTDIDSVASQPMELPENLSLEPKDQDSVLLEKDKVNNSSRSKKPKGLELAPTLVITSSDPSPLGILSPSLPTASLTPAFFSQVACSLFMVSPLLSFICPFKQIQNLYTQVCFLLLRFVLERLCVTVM
The following applies: protein: recombinant; tags: N-terminal GST; dsDNA, one strand shown. A digest of the protocol:
as §1

In a further assay the target is T4, ETV2 (Homo sapiens, UniProt O00321 1-342).
T4 sequence: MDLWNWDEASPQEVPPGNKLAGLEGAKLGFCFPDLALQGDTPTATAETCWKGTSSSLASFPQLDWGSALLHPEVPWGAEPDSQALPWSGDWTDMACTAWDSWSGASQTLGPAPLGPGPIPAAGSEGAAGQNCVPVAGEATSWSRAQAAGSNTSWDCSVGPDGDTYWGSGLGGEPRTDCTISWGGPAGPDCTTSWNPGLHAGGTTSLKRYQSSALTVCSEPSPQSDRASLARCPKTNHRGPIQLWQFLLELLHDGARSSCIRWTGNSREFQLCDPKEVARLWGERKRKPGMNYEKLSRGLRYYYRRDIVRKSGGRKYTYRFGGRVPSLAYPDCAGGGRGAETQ
Particulars: protein: recombinant; tags: N-terminal GST; dsDNA, one strand shown. A digest of the protocol: as §1

A further assay concerns the target T5, ELF3 (Homo sapiens, UniProt P78545 1-371).
T5 sequence: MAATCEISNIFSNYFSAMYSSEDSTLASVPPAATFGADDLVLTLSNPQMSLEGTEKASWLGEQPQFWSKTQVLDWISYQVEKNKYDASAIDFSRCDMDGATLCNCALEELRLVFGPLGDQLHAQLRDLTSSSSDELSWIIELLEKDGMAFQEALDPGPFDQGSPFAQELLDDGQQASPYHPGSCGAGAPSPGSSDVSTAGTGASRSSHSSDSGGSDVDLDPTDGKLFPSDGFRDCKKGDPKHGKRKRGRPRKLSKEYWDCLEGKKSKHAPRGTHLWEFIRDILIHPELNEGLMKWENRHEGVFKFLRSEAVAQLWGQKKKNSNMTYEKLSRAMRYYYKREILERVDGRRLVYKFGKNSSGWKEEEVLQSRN
Particulars: protein: recombinant; tags: N-terminal GST; dsDNA, one strand shown. In a few lines:
as §1

The next assay addresses CRX (Homo sapiens, UniProt O43186 1-299). Particulars: protein: recombinant; tags: N-terminal GST; dsDNA, one strand shown. In a few lines:
as §1

The next assay has as its target ETV1 (Homo sapiens, UniProt P50549 1-477). The following applies: protein: recombinant; tags: N-terminal GST; dsDNA, one strand shown. In a few lines:
as §1

In a further assay the target is T6, ERF (Homo sapiens, UniProt P50548 1-548).
T6 sequence: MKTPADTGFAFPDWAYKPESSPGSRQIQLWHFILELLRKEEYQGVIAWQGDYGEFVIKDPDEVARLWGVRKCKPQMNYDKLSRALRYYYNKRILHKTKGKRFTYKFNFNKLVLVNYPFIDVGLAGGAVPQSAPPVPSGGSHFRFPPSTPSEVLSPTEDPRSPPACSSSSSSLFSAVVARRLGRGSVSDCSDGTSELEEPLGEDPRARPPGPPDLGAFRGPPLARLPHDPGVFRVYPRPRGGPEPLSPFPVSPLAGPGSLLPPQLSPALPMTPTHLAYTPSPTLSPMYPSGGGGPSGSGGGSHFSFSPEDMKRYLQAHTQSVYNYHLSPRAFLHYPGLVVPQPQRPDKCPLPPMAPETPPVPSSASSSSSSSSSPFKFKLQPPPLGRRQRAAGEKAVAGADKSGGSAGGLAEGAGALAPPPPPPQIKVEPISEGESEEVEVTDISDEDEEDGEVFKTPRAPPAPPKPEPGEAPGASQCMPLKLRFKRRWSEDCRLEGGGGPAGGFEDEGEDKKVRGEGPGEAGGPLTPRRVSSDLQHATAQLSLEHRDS
The following applies: protein: recombinant; tags: N-terminal GST; dsDNA, one strand shown. A digest of the protocol: as §1

The target of another assay is T7, ETV3L (Homo sapiens, UniProt Q6ZN32 1-361).
T7 sequence: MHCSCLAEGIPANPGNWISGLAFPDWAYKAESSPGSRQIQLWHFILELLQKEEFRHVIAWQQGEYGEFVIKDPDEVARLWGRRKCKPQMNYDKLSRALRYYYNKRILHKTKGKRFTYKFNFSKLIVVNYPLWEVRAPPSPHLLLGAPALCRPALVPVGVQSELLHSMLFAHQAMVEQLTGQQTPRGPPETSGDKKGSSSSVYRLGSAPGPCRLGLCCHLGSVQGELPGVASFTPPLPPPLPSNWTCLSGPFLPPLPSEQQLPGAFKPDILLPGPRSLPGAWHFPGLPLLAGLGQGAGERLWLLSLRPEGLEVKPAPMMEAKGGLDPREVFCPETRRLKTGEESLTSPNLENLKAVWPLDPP
Particulars: protein: recombinant; tags: N-terminal GST; dsDNA, one strand shown. In a few lines:
as §1

A further assay addresses T8, ETS2 (Homo sapiens, UniProt P15036 1-469).
T8 sequence: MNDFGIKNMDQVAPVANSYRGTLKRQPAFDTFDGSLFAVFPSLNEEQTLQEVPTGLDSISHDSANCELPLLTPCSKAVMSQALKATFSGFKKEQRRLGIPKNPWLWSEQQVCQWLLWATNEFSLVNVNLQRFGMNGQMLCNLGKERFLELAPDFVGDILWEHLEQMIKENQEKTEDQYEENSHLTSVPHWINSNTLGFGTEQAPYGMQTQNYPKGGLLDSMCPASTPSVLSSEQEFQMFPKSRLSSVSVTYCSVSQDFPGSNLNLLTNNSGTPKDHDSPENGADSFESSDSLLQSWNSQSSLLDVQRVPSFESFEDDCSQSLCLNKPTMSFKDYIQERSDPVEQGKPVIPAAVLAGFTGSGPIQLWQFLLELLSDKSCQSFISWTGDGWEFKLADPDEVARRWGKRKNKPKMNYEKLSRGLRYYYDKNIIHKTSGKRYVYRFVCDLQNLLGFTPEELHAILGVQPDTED
Particulars: protein: recombinant; tags: N-terminal GST; dsDNA, one strand shown. A digest of the protocol:
as §1

Another assay concerns the target T9, SPDEF (Homo sapiens, UniProt O95238 1-335).
T9 sequence: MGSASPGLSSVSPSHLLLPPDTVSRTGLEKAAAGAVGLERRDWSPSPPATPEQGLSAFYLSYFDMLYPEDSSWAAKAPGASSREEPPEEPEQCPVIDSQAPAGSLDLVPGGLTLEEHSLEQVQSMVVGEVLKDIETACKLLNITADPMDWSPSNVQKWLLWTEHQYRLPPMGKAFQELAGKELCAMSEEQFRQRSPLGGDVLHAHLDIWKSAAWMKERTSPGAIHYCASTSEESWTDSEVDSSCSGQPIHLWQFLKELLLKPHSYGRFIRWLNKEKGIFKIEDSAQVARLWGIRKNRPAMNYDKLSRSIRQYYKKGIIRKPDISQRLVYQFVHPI
The following applies: protein: recombinant; tags: N-terminal GST; dsDNA, one strand shown. In a few lines: as §1

In another assay the target is T10, ETV7 (Homo sapiens, UniProt Q9Y603 1-341).
T10 sequence: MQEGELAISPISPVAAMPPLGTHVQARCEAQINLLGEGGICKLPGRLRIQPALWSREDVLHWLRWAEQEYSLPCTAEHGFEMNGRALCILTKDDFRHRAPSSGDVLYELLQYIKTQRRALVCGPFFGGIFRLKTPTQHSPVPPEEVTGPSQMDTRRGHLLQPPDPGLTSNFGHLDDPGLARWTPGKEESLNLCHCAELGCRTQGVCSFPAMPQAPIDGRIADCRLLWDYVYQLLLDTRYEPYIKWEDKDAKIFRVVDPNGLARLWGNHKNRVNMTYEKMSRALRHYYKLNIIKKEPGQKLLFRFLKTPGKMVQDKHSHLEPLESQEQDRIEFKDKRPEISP
The following applies: protein: recombinant; tags: N-terminal GST; dsDNA, one strand shown. In a few lines: as §1

The target in a further assay is T11, ELF5 (Homo sapiens, UniProt Q9UKW6-2 1-255).
T11 sequence: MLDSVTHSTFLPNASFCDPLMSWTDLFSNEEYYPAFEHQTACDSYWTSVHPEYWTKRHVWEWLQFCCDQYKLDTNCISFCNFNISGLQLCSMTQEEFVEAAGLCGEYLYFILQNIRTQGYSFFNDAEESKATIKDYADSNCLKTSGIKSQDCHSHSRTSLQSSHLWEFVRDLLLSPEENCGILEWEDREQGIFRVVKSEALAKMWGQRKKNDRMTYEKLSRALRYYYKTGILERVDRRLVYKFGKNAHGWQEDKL
Particulars: protein: recombinant; tags: N-terminal GST; dsDNA, one strand shown. In a few lines:
as §1

The target of the next assay is T12, ETV3 (Homo sapiens, UniProt P41162-2 1-143).
T12 sequence: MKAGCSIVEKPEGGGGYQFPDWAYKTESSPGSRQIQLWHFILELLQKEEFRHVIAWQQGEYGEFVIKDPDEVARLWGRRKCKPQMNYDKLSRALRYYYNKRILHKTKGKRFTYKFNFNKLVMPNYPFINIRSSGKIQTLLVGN
The following applies: protein: recombinant; tags: N-terminal GST; dsDNA, one strand shown. A digest of the protocol: as §1

In a further assay the target is ETV6 (Homo sapiens, UniProt P41212 1-452). The following applies: protein: recombinant; tags: N-terminal GST; dsDNA, one strand shown. A digest of the protocol: as §1
Chain of ETV6 (P41212 whole entry): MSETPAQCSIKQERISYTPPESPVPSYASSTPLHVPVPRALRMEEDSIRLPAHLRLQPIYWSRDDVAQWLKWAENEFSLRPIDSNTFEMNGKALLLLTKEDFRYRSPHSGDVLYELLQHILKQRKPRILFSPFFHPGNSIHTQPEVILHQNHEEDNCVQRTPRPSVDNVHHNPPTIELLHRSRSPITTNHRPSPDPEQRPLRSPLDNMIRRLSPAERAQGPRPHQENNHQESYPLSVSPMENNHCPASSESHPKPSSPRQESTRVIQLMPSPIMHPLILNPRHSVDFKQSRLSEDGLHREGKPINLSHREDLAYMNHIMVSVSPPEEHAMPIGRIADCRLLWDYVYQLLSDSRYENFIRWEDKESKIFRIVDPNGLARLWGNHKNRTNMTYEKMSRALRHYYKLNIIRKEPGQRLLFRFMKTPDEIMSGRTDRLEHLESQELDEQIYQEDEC

Chain of ELF4 (Q99607 whole entry): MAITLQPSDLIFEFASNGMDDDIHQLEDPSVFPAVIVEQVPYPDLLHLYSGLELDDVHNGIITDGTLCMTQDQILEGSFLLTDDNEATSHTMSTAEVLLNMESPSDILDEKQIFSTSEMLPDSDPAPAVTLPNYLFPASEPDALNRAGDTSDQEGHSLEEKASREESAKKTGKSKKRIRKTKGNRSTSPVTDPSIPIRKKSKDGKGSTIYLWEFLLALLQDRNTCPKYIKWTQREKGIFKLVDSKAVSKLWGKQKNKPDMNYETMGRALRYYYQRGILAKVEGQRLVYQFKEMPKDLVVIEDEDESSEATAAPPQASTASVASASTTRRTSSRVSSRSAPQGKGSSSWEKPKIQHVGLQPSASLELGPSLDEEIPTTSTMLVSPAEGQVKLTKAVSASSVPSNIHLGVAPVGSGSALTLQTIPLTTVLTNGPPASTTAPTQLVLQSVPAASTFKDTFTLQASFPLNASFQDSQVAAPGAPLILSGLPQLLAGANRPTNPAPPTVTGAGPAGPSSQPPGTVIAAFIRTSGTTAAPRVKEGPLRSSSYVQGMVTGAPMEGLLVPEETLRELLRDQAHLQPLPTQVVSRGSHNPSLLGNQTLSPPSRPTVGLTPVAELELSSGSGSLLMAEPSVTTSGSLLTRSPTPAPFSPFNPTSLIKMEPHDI
Chain of CRX (O43186 whole entry): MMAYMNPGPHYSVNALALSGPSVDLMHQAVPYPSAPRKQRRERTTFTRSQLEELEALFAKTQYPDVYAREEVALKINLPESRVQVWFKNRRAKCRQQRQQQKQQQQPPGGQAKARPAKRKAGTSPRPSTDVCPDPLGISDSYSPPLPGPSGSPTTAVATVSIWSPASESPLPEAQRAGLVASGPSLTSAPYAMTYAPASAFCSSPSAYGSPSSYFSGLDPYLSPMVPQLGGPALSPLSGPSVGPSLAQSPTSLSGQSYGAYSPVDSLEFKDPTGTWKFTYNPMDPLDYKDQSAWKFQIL
Chain of ETV5 (P41161 whole entry): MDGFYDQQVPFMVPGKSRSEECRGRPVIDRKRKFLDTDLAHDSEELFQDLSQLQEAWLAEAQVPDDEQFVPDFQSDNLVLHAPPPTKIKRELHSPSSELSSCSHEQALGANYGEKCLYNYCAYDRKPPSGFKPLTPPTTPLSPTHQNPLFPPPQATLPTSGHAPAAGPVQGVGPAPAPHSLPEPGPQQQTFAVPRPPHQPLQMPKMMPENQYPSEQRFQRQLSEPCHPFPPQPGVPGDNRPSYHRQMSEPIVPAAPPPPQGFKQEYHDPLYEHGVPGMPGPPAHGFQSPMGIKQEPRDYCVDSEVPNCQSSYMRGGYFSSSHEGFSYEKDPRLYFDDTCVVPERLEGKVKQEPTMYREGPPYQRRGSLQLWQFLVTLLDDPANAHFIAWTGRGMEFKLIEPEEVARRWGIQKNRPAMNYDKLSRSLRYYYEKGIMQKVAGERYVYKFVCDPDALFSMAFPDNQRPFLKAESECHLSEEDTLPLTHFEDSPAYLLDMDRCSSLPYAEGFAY
Chain of ETV1 (P50549 whole entry): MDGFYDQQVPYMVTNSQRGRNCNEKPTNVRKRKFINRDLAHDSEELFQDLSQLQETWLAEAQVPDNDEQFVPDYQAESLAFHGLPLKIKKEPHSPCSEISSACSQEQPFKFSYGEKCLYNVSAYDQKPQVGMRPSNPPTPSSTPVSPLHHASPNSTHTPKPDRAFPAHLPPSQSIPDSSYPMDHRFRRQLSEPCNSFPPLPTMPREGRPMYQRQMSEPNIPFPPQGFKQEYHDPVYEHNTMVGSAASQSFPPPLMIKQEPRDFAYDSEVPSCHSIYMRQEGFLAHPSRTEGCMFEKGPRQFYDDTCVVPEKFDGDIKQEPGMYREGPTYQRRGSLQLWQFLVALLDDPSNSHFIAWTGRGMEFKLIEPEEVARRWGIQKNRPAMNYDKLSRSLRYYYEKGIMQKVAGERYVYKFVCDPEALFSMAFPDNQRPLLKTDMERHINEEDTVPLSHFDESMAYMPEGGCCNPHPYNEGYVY

On to ATCACC, for which the binding signal is 1.09 fold enrichment (6-mer frequency, TF over GST control) with FEV; 1.11 fold enrichment (6-mer frequency, TF over GST control) in the assay with ETV5; 1.05 fold enrichment (6-mer frequency, TF over GST control) in the assay with HSF1; 1.1 fold enrichment (6-mer frequency, TF over GST control) with SPIC; 1.22 fold enrichment (6-mer frequency, TF over GST control) in the assay with ELF4; 1.07 fold enrichment (6-mer frequency, TF over GST control) with ELK4. Further, the binding signal with ETV2 was 1.03 fold enrichment (6-mer frequency, TF over GST control); with ELF3 it was 1.17 fold enrichment (6-mer frequency, TF over GST control); with CRX, 1.14 fold enrichment (6-mer frequency, TF over GST control); with ETV1, 1.1 fold enrichment (6-mer frequency, TF over GST control); in the assay with ERF, 1.13 fold enrichment (6-mer frequency, TF over GST control); in the assay with ETV3L, 1.17 fold enrichment (6-mer frequency, TF over GST control). Also, the binding signal is 1.05 fold enrichment (6-mer frequency, TF over GST control) with ETS2; 1.12 fold enrichment (6-mer frequency, TF over GST control) with SPDEF; 1 fold enrichment (6-mer frequency, TF over GST control) with ETV7; 1.01 fold enrichment (6-mer frequency, TF over GST control) with ELF5; 1.12 fold enrichment (6-mer frequency, TF over GST control) with ETV3; 1.06 fold enrichment (6-mer frequency, TF over GST control) with ETV6.

These data come from publication PMC7862700, “An all-to-all approach to the identification of sequence-specific readers for epigenetic DNA modifications on cytosine”.
